Screening data from PubChem BioAssay.
A selection: hits, their analogues and other compounds. The true share with any hit is near 1.2%.
RGS16-Gao – modulators of RGS16 binding to Galphao, primary screen, biochemical, human proteins, multiplexed bead flow cytometry; Regulator of G-protein signaling 16 (Homo sapiens) + Guanine nucleotide-binding protein …; bead-based flow cytometry RGS16-Galphao binding, fluorescence; actives lie on both sides; binding response (% of control), % at 10 µM; actives 0.38% (n = 220,000); AID 1441, 2008;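 note: Galphao activated by GDP with aluminum fluoride before binding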
Target sequence (O15492 whole entry, looked up): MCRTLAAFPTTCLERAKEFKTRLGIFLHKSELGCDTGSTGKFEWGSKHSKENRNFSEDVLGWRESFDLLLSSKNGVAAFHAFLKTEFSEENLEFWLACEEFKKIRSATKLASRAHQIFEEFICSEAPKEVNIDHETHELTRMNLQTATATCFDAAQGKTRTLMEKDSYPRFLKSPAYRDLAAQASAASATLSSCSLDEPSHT
Target sequence (P09471 whole entry, looked up): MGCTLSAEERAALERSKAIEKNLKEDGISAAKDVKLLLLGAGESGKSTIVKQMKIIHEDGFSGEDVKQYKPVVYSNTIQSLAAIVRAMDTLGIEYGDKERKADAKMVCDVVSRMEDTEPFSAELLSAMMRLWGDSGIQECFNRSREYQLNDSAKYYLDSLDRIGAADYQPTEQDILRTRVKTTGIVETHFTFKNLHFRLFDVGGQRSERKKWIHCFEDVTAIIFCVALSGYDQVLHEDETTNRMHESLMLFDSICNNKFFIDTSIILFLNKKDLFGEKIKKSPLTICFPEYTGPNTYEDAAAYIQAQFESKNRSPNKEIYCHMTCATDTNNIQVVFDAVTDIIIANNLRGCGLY
RGS7-Gao reg – RGS7-Galphao binding modulators, primary screen, biochemical, multiplexed bead flow cytometry. Guanine nucleotide-binding protein G(o) subunit alpha (Homo sapiens), P09471. actives lie on both sides. binding response (% of control), % at 10 µM. actives 0.35% (n = 220,000). AID 1439, 2008; in the data active = binding response below about 49% or above about 150%; inconclusive = no clear call, values can overlap the other calls; inactive = in between;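 note: fluorescent Galphao held in activated GDP-AlF4 state binding bead-coupled RGS7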
Target sequence (P09471 whole entry, looked up): as above
GSH fluor – compound fluorescence on glutathione beads, profiling panel, artefact control, biophysical, 488/530 nm, flow cytometry. GSH beads flow cytometry, compound fluorescence 488/530 nm; stronger effect = higher value. fluorescence (KMESF) at 10 µM. actives 0.25% (n = 190,000); in the data active = fluorescence above about 89;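 note: glutathione beads carrying GST-tagged Bcl family fusion proteins plus one bare bead set; values are compound well signal with DMSO vehicle wells as background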
RGS4-Gao reg – modulators of RGS4 binding to Galphao, primary screen, biochemical, multiplexed bead flow cytometry. Guanine nucleotide-binding protein G(o) subunit alpha (Homo sapiens), P09471. actives lie on both sides. binding response (% of control), % at 10 µM. actives 0.33% (n = 220,000). AID 1415, 2008; in the data active = binding response below about 49% or above about 150%; inactive = in between;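 note: fluorescent Galphao activated with aluminum fluoride binding bead-coupled RGS4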
Avidin fluor – green autofluorescence of compounds with avidin beads – biophysical, 488/530 nm, flow cytometry, artefact control, profiling panel; actives 0.38% (n = 220,000); fluorescence (KMESF) at 10 µM; AID 1775, 2009; compound fluorescence 488/530 nm; stronger effect = higher value; in the data active = fluorescence above about 47
RGS8-Gao reg – RGS8-Galphao binding modulators, primary screen, biochemical, multiplexed bead flow cytometry. Guanine nucleotide-binding protein G(o) subunit alpha (Homo sapiens), P09471. actives lie on both sides. response (percent of control binding), % at 10 µM. actives 0.34% (n = 220,000). AID 1423, 2008; in the data active = response below about 60% or above about 140%; inactive = in between;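 note: Galphao activated as the GDP aluminium fluoride complex binding bead-coupled RGS8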
RGS-Gao – modulators of RGS–Galpha-o binding, primary screen, biochemical, multiplexed beads, flow cytometry, RGS4/7/8/16/19; multiplexed bead flow cytometry; RGS4–Galpha-o binding response, % at 10 µM; actives 99% (n = 1,600); shares compounds with RGS16-Gao;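 note: fluorescently labeled Galpha-o bound to GDP with aluminium fluoride binding biotinylated RGS beads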
Avidin counter – disruption of biotin probe capture by avidin, counter-screen for RGS protein interaction modulators, biochemical, flow cytometry, bead-based. shares compounds with RGS16-Gao. inhibition, % at 10 µM. streptavidin beads, fluorescein-biotin binding. AID 1783, 2009. 1,700 tested, under 10 active;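 active = inhibition above 50%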;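 note: median green fluorescence of gated singlet beads compared with DMSO control wells; 0% = DMSO wells and 100% = complete loss of bead fluorescence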
RGS8-Gao single – RGS8-Galphao binding modulators, confirmation, biochemical, multiplexed bead flow cytometry, single concentration; shares compounds with RGS16-Gao; bead-based flow cytometry RGS8-Galphao binding, fluorescence; actives lie on both sides; binding response (% of control), % at 10 µM; actives 3% (n = 1,700); AID 1836, 2009; in the data active = binding response below about 72% or above about 130%; inactive = in between;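 note: Galphao activated as GDP AlF4 complex before binding bead RGS8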
RGS7-Gao confirm – RGS7-Galphao binding modulators, confirmation, biochemical, multiplexed bead flow cytometry, single concentration. shares compounds with RGS16-Gao. bead-based flow cytometry RGS7-Galphao binding; actives lie on both sides. response (percent of control binding), % at 10 µM. AID 1837, 2009. actives 7.8% (n = 1,700); in the data active = response below about 75% or above about 130%; inactive = in between;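 note: fluorescent Galphao activated with GDP and aluminum fluoride binding bead-coupled RGS7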
RGS16-Gao conf – modulators of RGS16-Galphao protein binding, confirmation, biochemical, single concentration, multiplexed bead flow cytometry | shares compounds with RGS16-Gao | bead-based flow cytometry; actives lie on both sides | response (% of control binding), % at 10 µM | actives 4% (n = 1,700) | AID 1838, 2009; in the data active = response below about 74% or above about 130%; inactive = in between;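 note: Galphao activated as the GDP aluminium fluoride complex binding bead-coupled RGS16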
RGS4-Gao confirm – modulators of RGS4-Galphao protein binding, confirmation, biochemical, single concentration, multiplexed bead flow cytometry. shares compounds with RGS16-Gao. actives lie on both sides. binding response (% of control), % at 10 µM. actives 4% (n = 1,700). AID 1840, 2009; in the data active = binding response below about 74% or above about 130%; inactive = in between
RGS19-Gao single – regulators of RGS19-Galphao binding, confirmation, biochemical, single point, multiplexed bead flow cytometry; response (percent of control binding), % at 10 µM; shares compounds with RGS16-Gao; actives 5% (n = 1,700); bead-based flow cytometry RGS19-Galphao binding; actives lie on both sides; AID 1841, 2009; in the data active = response below about 50% or above about 160%; inactive = in between;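 note: 100% = no compound control and 0% = blank background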
The depositor's hits bear a star; u = inconclusive; x = no result given; [ ] = another dose, or the depositor's remark. Unless noted, the rule behind the calls is not given here.

SMILES	RGS16-Gao	RGS7-Gao reg	GSH fluor	RGS4-Gao reg	Avidin fluor	RGS8-Gao reg	Avidin counter	RGS8-Gao single	RGS7-Gao confirm	RGS16-Gao conf	RGS4-Gao confirm	RGS19-Gao single	others
O=C(NCc1cccnc1)c1ccccc1Br	101.6	101.0	22	101.6	14	99.3	x	x	x	x	x	x
O=c1/c(=C/c2ccccn2)sc2n1CN(c1ccccc1)CN=2	51.8	92.4	3	88.1	3	100.5	x	x	x	x	x	x
COc1ccc(CNC(=O)CCSCc2cccc(Cl)c2)cc1	187.5	177.4*[activator]	16	156.6*[activator]	92*	106.3	-3.1	98.3	94.2	97.7	96.7	97.1
CCCn1c(N2CCN(C)CC2)nc2c1c(=O)[nH]c(=O)n2C	99.2	100.7	19	105.5	11	101.9	x	x	x	x	x	x
COc1ccc(N2CS(=O)CC2=O)cc1 (stereo unspecified)	96.8	91.5	10	100.1	5	98.8	x	x	x	x	x	x
Cc1c(Br)cc(-c2nnco2)cc1Br	100.4	97.8	35	99.3	12	99.8	x	x	x	x	x	x
COc1ccc(-c2nnc(SCC(=O)Nc3cc(F)ccc3C)o2)cc1	110.3	184.6*[activator]	22	120.1	116*	99.8	x	x	x	x	x	x	RGS-Gao=120.1*
CCc1ccc(NC(=O)CN2CCc3ccccc3C2)cc1	99.5	101.5	14	100.8	33	101.6	x	x	x	x	x	x
O=C(COC(=O)c1ccco1)NCc1ccc2c(c1)OCO2	30.3	u	x	34.3*	2	41.3*	-0.2	112.1	114.9	109.6	112.0	98.2
Cc1c(Cl)cccc1NC(=O)CC(C(=O)O)C1CCCO1 (stereo unspecified)	322.6	129.8	14	136.4	5	147.6*[activator]	-1.3	106.5	113.0	108.9	106.4	96.1	RGS-Gao=136.4*
COc1cccc(Cn2c(Oc3ccccc3)nc3c2c(=O)n(C)c(=O)n3C)c1	-247.2*	89.8	43	83.5	1	85.8	x	x	x	x	x	x	RGS-Gao=83.5*
Cn1c(CCCCCN)nc2ccccc21	99.6	100.0	24	101.5	14	101.3	x	x	x	x	x	x
Cn1c(=O)c2c(=O)cc(N)[nH]c2n(C)c1=O	99.8	u	x	97.2	7	77.3	0.3	100.4	102.8	100.6	102.4	99.4
FC(F)Oc1ccc(/C=N/N2CCCCC2)c(OC(F)F)c1	97.4	u	14	103.2	15	101.6	x	x	x	x	x	x
NC(=O)c1ccc(C23CC4CC(CC(C4)C2)C3)o1	202.2*[activator]	95.5	6	100.6	13	118.3	-0.7	109.8	99.7	108.4	98.7	90.1	RGS-Gao=100.6*
CCCS(=O)(=O)N1CCN(C(=O)c2cccnc2)CC1	72.9	47.7*	14	56.5	6	68.0	x	x	x	x	x	x	RGS-Gao=56.5*
CCN1CCN(C(=O)CCNC(=O)Cn2ccc3ccccc3c2=O)CC1	103.7	96.5	9	108.7	13	99.2	x	x	x	x	x	x
CS(=O)(=O)c1ccc(C(=O)OCC(=O)NC(=O)C2CCCCC2)cc1[N+](=O)[O-]	98.7	u	12	98.9	11	98.4	x	x	x	x	x	x
COc1ccc(-n2c3c(cc(C(=O)NNc4ccccc4)c2=O)C(=O)CC(C)(C)C3)cc1	43.4	47.3*	13	47.3*	7	58.6*	-2.9	95.2	87.2	92.5	90.1	69.2
O=C(CN1CCc2ccccc2C1)Nc1ccc(Br)cc1	361.7	110.9	54	120.5	3	145.7*[activator]	1.7	100.4	94.4	99.8	98.6	103.6	RGS-Gao=120.5*
COc1ccc(N2CCN(C(CNC(C)=O)c3ccco3)CC2)cc1 (stereo unspecified)	108.2	106.5	14	107.2	10	102.8	x	x	x	x	x	x
CCCCCCC(=O)c1c(C)[nH]c(C(=O)OCC)c1C	x	120.7	32	120.1	11	x	2.5	99.1	98.7	101.8	99.7	78.6
O=C1CC(NNC(=O)c2cccc(F)c2)C(=O)N1 (stereo unspecified)	101.2	u	x	107.3	8	102.4	x	x	x	x	x	x
O=C(CSC(=S)N1CCCCC1)Nc1ncc2c(n1)CC(c1ccco1)CC2=O (stereo unspecified)	165.7	u	x	181.0*[activator]	7	143.9*[activator]	0.3	95.1	94.8	96.6	94.2	94.1
Cc1ccc(N(CC(O)Cn2nc(C)cc2C)S(=O)(=O)c2ccc3ccccc3c2)cc1 (stereo unspecified)	95.4	95.6	17	97.3	14	98.0	x	x	x	x	x	x
